Results reported in the supplement of paper PMC10849652.
The full data set covers some 8,800 targets. This sample favours those with a hit. About 0.5% of all pairs of compound and target were hits. A number with no mark means an inactive call.

Tests used:
Assay in all cases: log2 fold change, soluble protein after heating vs DMSO (PISA); higher = thermal stabilisation; K562 lysate, 10 uM; active = over 0.2 and 3.5 SD of the protein, either way, in both replicates (recomputed)
alvocidib = compound: CN1CC[C@H](c2c(O)cc(O)c3c(=O)cc(-c4ccccc4Cl)oc23)[C@H](O)C1 [alvocidib]
In short: (§1)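 Log-two fold change in thermal stability relative to solvent controls is reported from duplicates. For each sample, crude K562 extract from dounce-homogenised pellets in PBS pH 7.4 with 1 mM MgCl2, at 1 mg/mL protein, was treated with 10 μM compound for 30 min. Aliquots heated for 3 min across 48°C-58°C were pooled, brought to 0.5% NP-40 at 4°C and cleared at 21,000xg for 90 min. The supernatant was quantified by TMTpro 16plex LC-MS/MS with channel sums equalised.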

Tubastatin A = compound: CN1CCc2c(c3ccccc3n2Cc2ccc(C(=O)NO)cc2)C1 [Tubastatin A]
In short: as §1

[1] = compound: CNC(=O)C1=CC=CC=C1NC2=NC(=NC=C2Cl)NC3=C(C=C(C=C3)N4CCOCC4)OC
In short: as §1

defactinib = compound: CNC(=O)c1ccc(Nc2ncc(C(F)(F)F)c(NCc3nccnc3N(C)S(C)(=O)=O)n2)cc1 [defactinib]
In short: as §1

[2] = compound: CNc1nc(-c2ccc3c(N)n[nH]c3c2)cc(N2C[C@@H](C(=O)NC3CCCCC3)CC[C@H]2C)n1
In short: as §1

encorafenib = compound: COC(=O)N[C@@H](C)CNc1nccc(-c2cn(C(C)C)nc2-c2cc(Cl)cc(NS(C)(=O)=O)c2F)n1 [encorafenib]
In short: as §1

[3] = compound: COC(=O)[C@H](CCSC)NC(=O)C1=C(C=C(C=C1)NC[C@H](CS)N)C2=CC=CC=C2
In short: as §1

alisertib = compound: COc1cc(Nc2ncc3c(n2)-c2ccc(Cl)cc2C(c2c(F)cccc2OC)=NC3)ccc1C(=O)O [alisertib]
In short: as §1

[4] = compound: COc1cc2nc(-c3cc(F)ccc3O)nc(N[C@@H]3CNC[C@H]3C(C)(C)O)c2cc1OC
In short: as §1

gefitinib = compound: COc1cc2ncnc(Nc3ccc(F)c(Cl)c3)c2cc1OCCCN1CCOCC1 [gefitinib]
In short: as §1

Sequence of UniProt O95644 (O95644 whole entry, looked up): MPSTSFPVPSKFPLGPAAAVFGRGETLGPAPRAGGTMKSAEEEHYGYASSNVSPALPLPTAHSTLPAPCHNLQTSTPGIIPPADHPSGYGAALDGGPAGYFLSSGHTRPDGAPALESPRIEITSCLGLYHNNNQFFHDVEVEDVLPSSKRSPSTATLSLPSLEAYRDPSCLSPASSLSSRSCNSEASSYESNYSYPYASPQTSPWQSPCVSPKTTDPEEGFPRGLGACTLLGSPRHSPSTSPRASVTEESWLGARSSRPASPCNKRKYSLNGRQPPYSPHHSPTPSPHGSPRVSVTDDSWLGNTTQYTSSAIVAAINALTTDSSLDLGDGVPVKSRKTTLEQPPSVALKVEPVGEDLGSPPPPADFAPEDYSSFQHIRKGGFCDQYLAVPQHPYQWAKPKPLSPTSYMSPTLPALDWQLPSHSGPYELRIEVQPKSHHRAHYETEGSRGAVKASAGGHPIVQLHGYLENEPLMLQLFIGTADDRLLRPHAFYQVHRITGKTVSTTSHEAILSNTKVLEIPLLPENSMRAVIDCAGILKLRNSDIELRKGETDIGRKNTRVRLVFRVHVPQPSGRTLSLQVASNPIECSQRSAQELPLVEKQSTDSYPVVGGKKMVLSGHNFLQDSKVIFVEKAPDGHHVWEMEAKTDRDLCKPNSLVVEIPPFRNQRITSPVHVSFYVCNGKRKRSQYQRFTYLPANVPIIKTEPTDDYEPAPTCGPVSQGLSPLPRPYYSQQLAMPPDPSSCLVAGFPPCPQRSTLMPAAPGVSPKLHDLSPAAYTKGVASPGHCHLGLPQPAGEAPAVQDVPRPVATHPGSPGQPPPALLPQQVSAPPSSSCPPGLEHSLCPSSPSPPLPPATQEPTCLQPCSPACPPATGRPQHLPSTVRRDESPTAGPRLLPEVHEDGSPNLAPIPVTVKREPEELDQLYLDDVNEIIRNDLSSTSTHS
Sequence of UniProt Q13153 (Q13153 whole entry, looked up): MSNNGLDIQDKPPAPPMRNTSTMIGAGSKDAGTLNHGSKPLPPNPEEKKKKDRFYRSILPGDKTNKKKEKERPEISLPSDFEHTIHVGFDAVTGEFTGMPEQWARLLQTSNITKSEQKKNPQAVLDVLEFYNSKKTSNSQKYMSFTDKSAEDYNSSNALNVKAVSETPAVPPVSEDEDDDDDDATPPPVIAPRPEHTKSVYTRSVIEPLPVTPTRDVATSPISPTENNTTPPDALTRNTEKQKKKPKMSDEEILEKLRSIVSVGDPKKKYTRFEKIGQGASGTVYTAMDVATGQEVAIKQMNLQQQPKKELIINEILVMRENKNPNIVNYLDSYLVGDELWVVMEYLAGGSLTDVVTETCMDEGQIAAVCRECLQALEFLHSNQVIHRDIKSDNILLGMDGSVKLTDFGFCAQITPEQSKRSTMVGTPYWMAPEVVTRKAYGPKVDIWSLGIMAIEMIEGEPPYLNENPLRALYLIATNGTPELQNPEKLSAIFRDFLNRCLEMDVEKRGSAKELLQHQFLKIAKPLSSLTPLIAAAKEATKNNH
Sequence of UniProt P84157 (P84157 whole entry, looked up): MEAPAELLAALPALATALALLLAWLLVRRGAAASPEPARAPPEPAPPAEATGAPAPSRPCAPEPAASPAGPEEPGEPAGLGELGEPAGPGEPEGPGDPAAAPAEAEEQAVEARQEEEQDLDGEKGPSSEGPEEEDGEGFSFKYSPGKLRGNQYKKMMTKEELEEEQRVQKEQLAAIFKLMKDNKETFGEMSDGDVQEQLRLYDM
Sequence of UniProt Q969R2 (Q969R2 whole entry, looked up): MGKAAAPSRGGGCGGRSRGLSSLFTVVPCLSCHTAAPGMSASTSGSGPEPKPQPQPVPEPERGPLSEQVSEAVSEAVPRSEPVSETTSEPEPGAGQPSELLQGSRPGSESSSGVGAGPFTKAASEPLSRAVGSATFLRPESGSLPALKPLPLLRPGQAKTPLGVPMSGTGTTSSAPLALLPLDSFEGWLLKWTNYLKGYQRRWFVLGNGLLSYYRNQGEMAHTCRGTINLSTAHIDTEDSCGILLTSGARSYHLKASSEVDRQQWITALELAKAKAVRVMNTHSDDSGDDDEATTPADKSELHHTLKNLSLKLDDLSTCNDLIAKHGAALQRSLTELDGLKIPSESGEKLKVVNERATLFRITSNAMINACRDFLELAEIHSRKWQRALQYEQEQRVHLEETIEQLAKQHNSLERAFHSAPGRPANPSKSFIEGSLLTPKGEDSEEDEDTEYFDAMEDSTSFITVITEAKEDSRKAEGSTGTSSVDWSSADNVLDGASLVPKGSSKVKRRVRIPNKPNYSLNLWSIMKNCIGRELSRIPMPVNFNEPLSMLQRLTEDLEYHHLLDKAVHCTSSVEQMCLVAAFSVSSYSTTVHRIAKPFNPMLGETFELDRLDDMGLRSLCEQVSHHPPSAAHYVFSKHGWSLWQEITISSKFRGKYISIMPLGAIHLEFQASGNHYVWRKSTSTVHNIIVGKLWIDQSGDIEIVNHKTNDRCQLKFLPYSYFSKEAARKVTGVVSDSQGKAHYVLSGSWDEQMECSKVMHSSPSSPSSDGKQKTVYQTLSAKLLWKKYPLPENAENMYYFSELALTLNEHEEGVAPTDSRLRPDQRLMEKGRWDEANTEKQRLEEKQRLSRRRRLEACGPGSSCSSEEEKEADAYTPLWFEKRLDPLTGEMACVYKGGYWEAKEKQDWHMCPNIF
Sequence of UniProt Q8IXH7 (Q8IXH7 whole entry, looked up): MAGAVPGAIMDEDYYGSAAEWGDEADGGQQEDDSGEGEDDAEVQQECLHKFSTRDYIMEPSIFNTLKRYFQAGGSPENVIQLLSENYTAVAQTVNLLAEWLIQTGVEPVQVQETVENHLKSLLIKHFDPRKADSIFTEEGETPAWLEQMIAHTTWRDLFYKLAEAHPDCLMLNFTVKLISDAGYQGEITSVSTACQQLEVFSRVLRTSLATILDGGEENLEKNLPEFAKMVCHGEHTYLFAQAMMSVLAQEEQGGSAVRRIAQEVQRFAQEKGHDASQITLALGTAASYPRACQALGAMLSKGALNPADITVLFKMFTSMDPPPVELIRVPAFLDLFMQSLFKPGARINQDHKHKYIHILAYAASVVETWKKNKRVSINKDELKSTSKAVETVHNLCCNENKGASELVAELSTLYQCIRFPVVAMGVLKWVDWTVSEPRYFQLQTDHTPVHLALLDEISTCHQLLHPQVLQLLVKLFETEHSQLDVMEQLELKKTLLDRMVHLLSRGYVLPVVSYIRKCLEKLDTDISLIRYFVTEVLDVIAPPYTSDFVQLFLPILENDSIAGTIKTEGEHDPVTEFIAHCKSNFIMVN
Sequence of UniProt O76041 (O76041 whole entry, looked up): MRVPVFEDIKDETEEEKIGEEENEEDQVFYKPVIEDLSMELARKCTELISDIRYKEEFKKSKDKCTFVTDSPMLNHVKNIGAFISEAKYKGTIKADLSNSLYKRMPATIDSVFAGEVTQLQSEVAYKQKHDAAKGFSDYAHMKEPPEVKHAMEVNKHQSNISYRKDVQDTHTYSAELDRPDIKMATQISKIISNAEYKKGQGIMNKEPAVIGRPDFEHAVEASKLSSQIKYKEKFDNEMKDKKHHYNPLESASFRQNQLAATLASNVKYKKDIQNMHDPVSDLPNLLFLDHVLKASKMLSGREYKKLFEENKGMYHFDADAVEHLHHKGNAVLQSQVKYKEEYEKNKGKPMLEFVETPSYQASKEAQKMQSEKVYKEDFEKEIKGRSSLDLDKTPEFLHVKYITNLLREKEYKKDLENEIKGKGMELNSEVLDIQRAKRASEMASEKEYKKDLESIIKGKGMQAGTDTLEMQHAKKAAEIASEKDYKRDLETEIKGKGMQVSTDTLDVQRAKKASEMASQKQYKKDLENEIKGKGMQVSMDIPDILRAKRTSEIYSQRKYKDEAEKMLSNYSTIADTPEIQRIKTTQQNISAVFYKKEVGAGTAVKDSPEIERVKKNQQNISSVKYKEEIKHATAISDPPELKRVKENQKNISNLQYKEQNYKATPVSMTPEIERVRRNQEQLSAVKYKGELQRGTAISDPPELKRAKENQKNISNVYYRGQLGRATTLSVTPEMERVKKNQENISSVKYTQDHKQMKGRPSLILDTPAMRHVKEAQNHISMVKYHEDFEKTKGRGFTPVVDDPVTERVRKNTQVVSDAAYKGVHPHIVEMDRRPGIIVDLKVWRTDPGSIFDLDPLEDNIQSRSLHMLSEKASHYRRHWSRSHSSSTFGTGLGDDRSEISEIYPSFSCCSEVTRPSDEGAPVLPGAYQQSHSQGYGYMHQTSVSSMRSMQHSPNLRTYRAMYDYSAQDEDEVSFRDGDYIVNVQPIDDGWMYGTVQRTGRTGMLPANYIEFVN
Sequence of UniProt Q9Y6R0 (Q9Y6R0 whole entry, looked up): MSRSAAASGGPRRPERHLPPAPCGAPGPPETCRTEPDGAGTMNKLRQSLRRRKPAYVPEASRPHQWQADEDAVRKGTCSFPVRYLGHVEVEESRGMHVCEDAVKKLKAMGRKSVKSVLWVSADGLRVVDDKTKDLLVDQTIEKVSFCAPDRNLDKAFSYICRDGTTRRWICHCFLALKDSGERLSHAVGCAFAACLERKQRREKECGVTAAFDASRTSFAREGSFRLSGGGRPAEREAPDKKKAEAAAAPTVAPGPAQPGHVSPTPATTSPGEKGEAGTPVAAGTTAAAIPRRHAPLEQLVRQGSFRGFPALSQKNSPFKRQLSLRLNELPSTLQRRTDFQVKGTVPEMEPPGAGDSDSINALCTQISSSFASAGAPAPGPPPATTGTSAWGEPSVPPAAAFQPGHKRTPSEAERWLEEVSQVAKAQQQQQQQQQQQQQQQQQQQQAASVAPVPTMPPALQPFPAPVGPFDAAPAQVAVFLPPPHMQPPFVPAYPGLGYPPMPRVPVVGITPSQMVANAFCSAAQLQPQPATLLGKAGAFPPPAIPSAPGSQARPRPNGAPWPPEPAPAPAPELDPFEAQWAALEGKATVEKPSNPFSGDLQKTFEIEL
Sequence of UniProt Q9UDX5 (Q9UDX5 whole entry, looked up): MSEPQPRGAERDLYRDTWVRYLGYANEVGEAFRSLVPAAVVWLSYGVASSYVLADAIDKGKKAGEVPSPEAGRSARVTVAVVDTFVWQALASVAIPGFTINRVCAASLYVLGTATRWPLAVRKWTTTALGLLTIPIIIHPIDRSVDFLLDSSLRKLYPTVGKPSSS

| Target | log2 fold change (alvocidib) | log2 fold change (Tubastatin A) | log2 fold change [1] | log2 fold change (defactinib) | log2 fold change [2] | log2 fold change (encorafenib) | log2 fold change [3] | log2 fold change (alisertib) | log2 fold change [4] | log2 fold change (gefitinib) |
| --- | --- | --- | --- | --- | --- | --- | --- | --- | --- | --- |
| NCKAP1L (UniProt P55160) | -0.033 | -0.043 | 0.198 | 0.009 | 0.063 | 0.058 | -0.223 | 0.022 | -0.025 | -0.059 |
| MTFP1 (UniProt Q9UDX5) | -0.087 | -0.006 | 0.053 | 0.145 | 0.007 | -0.037 | 0.102 | -0.032 | 0.003 | -0.011 |
| NELFCD (UniProt Q8IXH7) | 0.015 | -0.148 | 0.047 | 0.041 | -0.055 | 0 | 0.073 | 0.023 | -0.006 | -0.009 |
| NFATC1 (UniProt O95644) | -0.024 | -0.138 | 0.124 | -0.012 | -0.031 | -0.071 | 0.048 | -0.025 | 0.001 | 0.027 |
| NIPSNAP3A (UniProt Q9UFN0) | 0.288 (active) | 0.015 | 0.016 | -0.021 | 0.025 | 0.016 | -0.022 | -0.023 | 0.005 | -0.023 |
| NDUFS1 isoform 2 (UniProt P28331) | 0.008 | -0.018 | -0.024 | 0.028 | 0.014 | -0.011 | 0.05 | 0.03 | -0.025 | -0.001 |
| MXRA7 (UniProt P84157) | -0.002 | -0.056 | -0.052 | -0.239 | 0.131 | 0.051 | -0.028 | -0.19 | -0.009 | 0.177 |
| OPA1 isoform 2 (UniProt O60313) | 0.012 | 0.038 | -0.032 | -0.013 | -0.042 | -0.017 | 0.053 | 0.03 | -0.041 | -0.003 |
| OSBP2 (UniProt Q969R2) | -0.211 | 0.047 | -0.102 | 0.011 | -0.032 | 0.04 | -0.1 | 0.052 | -0.033 | 0.011 |
| NIT2 (UniProt Q9NQR4) | 0.046 | 0.047 | -0.003 | -0.05 | 0.013 | -0.032 | 0.082 | 0.012 | 0.019 | -0.017 |
| OARD1 (UniProt Q9Y530) | -0.003 | -0.097 | 0 | 0.037 | -0.11 | 0.011 | 0.018 | 0.011 | 0.028 | -0.014 |
| MRPL58 (UniProt Q14197) | 0 | -0.065 | 0.027 | -0.045 | 0.033 | 0.011 | -0.078 | -0.021 | -0.02 | -0.04 |
| NACC1 (UniProt Q96RE7) | -0.02 | -0.086 | 0.002 | -0.01 | 0.016 | 0.022 | 0.024 | 0.018 | -0.012 | -0.019 |
| NEBL (UniProt O76041) | 0.149 | 0.022 | -0.048 | 0.024 | 0.043 | -0.083 | 0.015 | -0.134 | -0.005 | 0 |
| ORC2 (UniProt Q13416) | 0.034 | -0.161 | 0.038 | 0.034 | -0.008 | 0.018 | 0.094 | 0.012 | -0.002 | -0.011 |
| NUMB (UniProt P49757) | -0.021 | -0.125 | -0.028 | -0.02 | 0.026 | 0.094 | 0.013 | -0.031 | -0.007 | 0.052 |
| NCK1 (UniProt P16333) | 0 | -0.097 | 0.023 | -0.02 | -0.008 | 0.008 | -0.068 | -0.003 | -0.007 | 0.026 |
| NUMBL (UniProt Q9Y6R0) | -0.032 | -0.103 | -0.023 | -0.218 | 0.023 | 0.189 | -0.068 | -0.064 | 0.044 | 0.09 |
| PAK1 (UniProt Q13153) | -0.023 | 0.026 | 0.011 | -0.006 | 0.044 | -0.012 | 0.023 | 0.016 | 0.02 | -0.06 |
| MRPL53 (UniProt Q96EL3) | 0.005 | -0.048 | -0.02 | 0.051 | -0.048 | -0.036 | -0.226 (active) | 0.049 | 0 | -0.048 |
| NFATC4 isoform 2 (UniProt Q14934) | -0.062 |  |  | -0.12 | 0.023 | 0.011 | -0.032 | 0.048 | 0.244 | 0.132 |
| NOB1 (UniProt Q9ULX3) | 0.077 | -0.129 | -0.005 | 0 | -0.011 | 0.036 | 0.037 | 0.047 | -0.031 | -0.022 |
